Screening data as filed in PubChem.
Hits are enriched below; roughly 8.7% of the tested compounds scored in any of these assays.
JMJD2A Tudor inh: inhibitors of human JMJD2A Tudor domain; O75164; AlphaScreen JMJD2A-Tudor / H3K4me3 peptide binding; Potency, µM (titrated, usually from 114 µM), for inactives: at the highest dose activity change, negative = inhibition, hits mostly inhibitors; hit rate 4.4% among 390,000; further: on the % scale 0 is the no-effect control and ±100 the full control effect; nearly all actives have a fitted effect of over 50% in size
HP1b chromo inh: blocks HP1-beta chromodomain binding to methylated histone tails; P83916; AlphaScreen HP1-beta / biotin-H3K9me3 peptide binding; Potency, µM (series often up to 114 µM), inactives show top-dose activity change, negative = inhibition, actives largely listed as inhibitors; hit rate 0.56% among 390,000; AID 540317; further: nearly all actives have a fitted effect of over 70% in size
Target sequence (P83916 whole entry, looked up): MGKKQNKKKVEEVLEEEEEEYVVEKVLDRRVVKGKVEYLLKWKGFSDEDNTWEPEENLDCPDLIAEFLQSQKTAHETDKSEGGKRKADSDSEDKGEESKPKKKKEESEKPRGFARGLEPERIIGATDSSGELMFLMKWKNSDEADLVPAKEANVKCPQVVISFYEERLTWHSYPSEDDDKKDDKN
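HP1-beta protein (50 nM final) preincubated 30 min at room temperature with biotinylated H3(1-18)K9me3 peptide (50 nM) in PBS pH 7.4, 0.01% Tween-20, then compound added for 30 min. AlphaScreen streptavidin donor/nickel chelate acceptor beads (10 ug/mL final), 30 min dark, luminescence read.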
G9a inh: inhibitors of human histone lysine methyltransferase G9a; Q96KQ7; G9a H3K9 monomethylation, AlphaScreen, 2 h; Potency, µM (highest dose often 102 µM), inactives show at the top dose activity, negative = inhibition, actives largely listed as inhibitors; hit rate 8.8% among 350,000; AID 504332; further: on the % scale 0 is the no-effect control and ±100 the full control effect; nearly all actives have a fitted effect of over 75% in size
Target sequence (Q96KQ7 913-1193 limits assumed): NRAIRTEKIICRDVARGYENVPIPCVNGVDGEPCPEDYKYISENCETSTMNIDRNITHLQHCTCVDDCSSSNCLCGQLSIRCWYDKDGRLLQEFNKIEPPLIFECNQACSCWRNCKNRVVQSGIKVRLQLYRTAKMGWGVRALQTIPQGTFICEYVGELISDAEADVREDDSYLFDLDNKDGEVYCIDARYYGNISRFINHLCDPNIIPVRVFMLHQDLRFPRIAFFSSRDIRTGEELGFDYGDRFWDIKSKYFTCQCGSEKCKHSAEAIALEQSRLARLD
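AlphaScreen read-out: biotin-H3K9 peptide (500 nM) methylation by 20 nM enzyme with 20 uM SAM, 2 h at room temperature after 15 min compound preincubation; anti-monomethyl H3K9 antibody plus donor/acceptor beads, 10 min dark.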
Sfp PPTase inh: Sfp phosphopantetheinyl transferase inhibition | Biochemical Sfp PPTase activity, qHTS | Potency, µM, inactives show largest response in the series, negative = inhibition, usual class: inhibitors | Q9F4F7 | hit rate 3.5% among 310,000;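 further: the enzyme is Sfp with the accession as filed and its product quenches rhodamine fluorescence; 0% = enzyme reaction without inhibitor and -100% = no enzyme wells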
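With Hepes-Na pH 7.6 buffer containing 10 mM MgCl2, Sfp (15 nM) modified BHQ-2-YbbR (12.5 uM) using rhodamine-CoA (5 uM). Two reads 30 minutes apart at 525/598 nm yielded each well's rate.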
ALOX12 inh: ALOX12 (human) lipoxygenase inhibition; P18054; purified 12hLO, xylenol orange hydroperoxide absorbance; Potency, µM (series often up to 108 µM), without a hit: top-dose activity change, negative = inhibition, usual class: inhibitors; hit rate 1.1% among 580,000; further: on the % scale 0 is the no-effect control and ±100 the full control effect
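Hydroperoxide product was detected by ferrous iron/xylenol orange as the 573 to 405 nm absorbance ratio. Arachidonic acid at 40 uM (final) was turned over for 30 min at room temperature by 150 nM human 12hLO, pH 7.0 Hepes buffer, after 15 min compound preincubation.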
BAZ2B inh: blocks human BAZ2B; Q9UIF8; hit rate 4.4% among 360,000; AlphaScreen BAZ2B-H3K14Ac peptide displacement; Potency, µM (top dose mostly 114 µM), for inactives: at the top dose activity change, negative = inhibition, most hits filed as inhibitors; further: on the % scale 0 is the no-effect control and ±100 the full control effect; nearly all actives have a fitted effect of over 60% in size
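AlphaScreen displacement: compounds (up to 110uM) incubated 30 min at room temperature with a preformed 50 nM BAZ2B/50 nM biotinylated H3K14Ac peptide complex in PBS pH 7.4 with Tween-20. Donor and acceptor beads at 10 ug/mL final added, 20 min light-protected before reading.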
Starred values were filed as active, the others as inactive; i = inactive; ? = inconclusive; / = no result given; [ ] = another dose, or the depositor's remark. The call rests on the fitted dose curve; in most records, active means well fitted curve in the direction sought with a large enough effect; inconclusive means small, poorly fitted or top-dose-only effect, or another doubt; inactive means no such curve, though single readings can be large; an effect the other way counts as inactive or inconclusive. Potency means the concentration at half of the fitted maximal effect.

SMILES | JMJD2A Tudor inh | HP1b chromo inh | G9a inh | Sfp PPTase inh | ALOX12 inh | BAZ2B inh
O=C(CN1CCN(c2ccc(F)cc2)CC1)c1cccs1 | -28% | 14% | 16µM* | -8% | -23% | -24%
COc1ccc(Cn2c(CO)cnc2SCC(=O)Nc2ccc3c(c2)OCCO3)cc1 | -31% | 14%[57 µM] | -6%[59 µM] | / | 0% | ?
COc1ccc(-c2cnc(Nc3cccc(N[S+](C)(=O)[O-])c3)c3c2CCO3)cn1 | / | / | / | / | -7%[176 µM] | /
CCOC(=O)c1c(NC(=O)COc2cccc(C)c2C)sc(C(C)=O)c1C | -7% | 54% | 32%[59 µM] | / | -12% | 23%
CC1(C)CC(=O)C(CC2C(=O)CC(C)(C)CC2=O)C(=O)C1 | -9% | 28% | 22µM* | -14% | 0% | -3%
CCOc1ccc(NC2CCN(C(C)=O)CC2)cc1 | -27% | 24% | 50µM* | -1% | -1% | 0%
O=c1ccn(Cc2ccccc2)c(SCc2ccccc2)n1 | -10% | 23% | / | / | ? | /
Cc1cccc(-n2cc[nH]c2=S)c1C | 40µM* | 35% | 1.8µM* | -19% | 50µM* | -6%
O=C(Cn1cc(COc2ccc(Br)cc2[N+](=O)[O-])nn1)c1ccc(O)cc1 | 50µM* | 20% | / | / | 1% | /
NNc1ncnc2sc3c(c12)CCC3 | 22µM* | -2% | -13% | ? | ? | 18µM*
O=C(CCc1ccccc1Cl)NCc1cccc(C(F)(F)F)c1 | / | / | / | / | 6% | /
Oc1c(Br)cc(Br)cc1C=Nc1ccc(F)c(Cl)c1 | / | / | / | / | 4.5µM* | /
COc1ccc(-c2onc(C)c2C)cc1S(=O)(=O)NCCc1ccco1 | ? | -19% | ? | 5% | -27% | 50µM*
Cn1cccc1/C=N/NC(=O)c1ccccn1 | ? | -8% | 3.2µM* | 79µM* | -9% | 35µM*
COc1ccc(C2(C(N)=O)CCCC2)cc1 | / | / | / | / | 29% | /
COc1ccc(CN2CCS(=O)(=O)CC2)cc1OC | 3% | 45% | 2% | 19% | 27% | -11%
COc1cccc(CNS(=O)(=O)c2cc(CN3C(=O)c4cccnc4C3=O)ccc2OC)c1 | -18% | 25% | 16% | 0% | -4% | -28%
CC(O)CCC(=O)NNC(=S)Nc1ccccc1 (centres undefined) | -7% | 14% | 6%[12.7 µM] | 0% | -9% | 3%
c1cncc(-c2cc(-n3ccnc3)ncn2)c1 | / | / | -39%[0.501 µM] | 79µM* | 45µM* | /
O=C1CCCCCCCC(=O)OCCCCCCO1 | / | / | / | / | -3% | /
CC(=O)Nc1ccc(NC(=O)c2c(C)noc2C)cc1 | -12% | 48% | / | 2% | i | -5%
C=CCn1c(CCn2c3ccccc3c3ccccc32)n[nH]c1=S | -29% | 15% | ? | -14% | -18% | 10%
COCCn1c(SC(C)C(=O)c2ccc(OC(F)F)cc2)nnc1-c1ccccc1 (centres undefined) | / | / | / | / | 0% | /
CC(C)n1cc(CN2CCCC2C(=O)Nc2cccc(-n3cccn3)c2)cn1 (centres undefined) | / | / | / | / | 51% | /
O=C(O)CCCC(=O)N[C@H]1CO[C@H]2[C@@H]1OC[C@@H]2Nc1nccc(-c2ccc(-c3ccccc3)cc2)n1 | / | / | / | / | 39% | /
SMILES | JMJD2A Tudor inh | HP1b chromo inh | G9a inh | Sfp PPTase inh | ALOX12 inh | BAZ2B inh
CCC(=O)N1Cc2ccccc2CC2(CCCN2CC2CCOCC2)C1 (centres undefined) | / | / | / | / | 8%[6.33 µM] | /
CC1=NN(c2nc(-c3ccc(C)cc3)cs2)C(=O)C1N=Nc1ccc2ccccc2c1 (centres undefined) | ? | -28% | 1µM* | 11% | 0% | ?
CC(C)(C)C(=O)NC(=S)N1CCc2ccccc21 | -29% | -22%[57 µM] | 20µM* | -27% | ? | ?
O=c1cc(-c2ccccc2Cl)oc2c([N+](=O)[O-])c(O)cc(O)c12 | -32% | 24% | 50µM* | 2% | ? | ?
CC(=O)Nc1ccc(C(=O)N/N=C/c2cc(Br)cc(Br)c2O)cc1 | 56µM* | ? | 4% | 17% | -4% | 0%
COc1ccc(-c2noc(Nc3cc(C)ccc3OC)n2)cc1 | / | / | / | / | 30% | /
Cc1onc(-c2c(Cl)cccc2Cl)c1C(=O)N1CCOCC1 | -8% | 21% | -1% | 14% | 16% | 79µM*
COc1ccc([C@@H](NC(=O)CN2CCc3ccccc3C2)C2CC(O)C2)cn1 (some centres undefined) | / | / | / | / | 132% | /
Cc1nnc(NC(=O)C[C@H]2NC(=O)c3ccccc3NC2=O)s1 | / | / | / | / | 49% | /
CCOC(=O)C1(Cc2ccccc2C(F)(F)F)CCN(C(C)Cc2cccc(C)n2)CC1 (centres undefined) | / | / | / | / | 26% | /
C=C(C)CN1CCC(NC(=O)c2ccc(C)s2)CC1 | / | / | / | / | -25% | /
CCOC(=O)CCCCC(=O)c1[nH]c(=O)[nH]c1CSc1nc(C)cc(C)n1 | -29% | 27% | ? | -19% | 0% | ?
O=C1C(Cl)=C(N2CCCCC2)C(=O)C(Cl)=C1c1cnc(N2CCCCC2)s1 | 8.9µM* | ? | 2.2µM* | 18µM* | / | 45µM*
O=C1C(=O)N(CCN2CCOCC2)C(c2cccnc2)/C1=C(/O)c1ccc(Cl)cc1 (centres undefined) | -14% | 35% | 50µM* | 12% | -10% | -20%
CC(C)CSc1nc2c(c(=O)n(C)c(=O)n2C)n1C/C=C/c1ccccc1 | / | / | / | / | 23% | /
COCCCn1c(CCC(=O)O)ccc1-c1cccs1 | -33% | -8% | ? | ? | 0% | ?
Cc1cccc(CN(C)CC2CCCN(CCc3cccc(C(F)(F)F)c3)C2)n1 (centres undefined) | / | / | / | / | 114% | /
Cc1cc(C(=O)COC(=O)C2=COCCO2)c(C)n1-c1ccc2c(c1)OCO2 | -24%[57.1 µM] | 9% | ? | ? | 0% | 50µM*
CCNc1nc2[nH]c(=O)c3c(c2s1)OC(N)=C(C#N)C3c1ccc(C)cc1 (centres undefined) | -22% | 38% | ? | 45µM* | 0% | ?
CC(C)C(=O)Nc1ccc(C(=O)N/N=C/c2cc(Br)cc(Br)c2O)cc1 | ? | 9% | / | -5% | -22% | 7.9µM*
CCOc1cc(C2C(C#N)=C(N)Oc3n[nH]c(-c4ccncc4)c32)cc([N+](=O)[O-])c1O (centres undefined) | -27% | 13% | -23% | 79µM* | 2% | /
O=C(NC(=S)Nc1ccccc1N1CCOCC1)c1sc2ccccc2c1Cl | -29% | -7% | ? | -15% | -1% | -7%
Cc1ccc(Cn2c(CN3CCCC(O)(CO)C3)nc3ccccc32)cc1 (centres undefined) | / | / | / | / | 61% | /
Cc1cnc(C2CC2)n1CCNS(=O)(=O)c1ccccc1Cl | / | / | / | / | 60% | /
